# The full data set covers some 7,900 targets. This sample favours those with a hit. About 0.6% of all pairs of compound and target were hits. A number with no mark means an inactive call.
# Columns and labels:
# Assay in all cases: log2 fold change, soluble protein after heating vs DMSO (PISA); higher = thermal stabilisation; K562 cells, 10 uM, 30 min; active = over 0.2 and 3.5 SD of the protein, either way, in both replicates (recomputed)
# [1] = compound: CS(=O)(=O)c1ccc(-c2cnc(N)c(C(=O)Nc3ccccc3)n2)cc1
# Summary of the method: (§1)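 K562 cells at 2×10^6 cells/mL were treated for 30 min with 10 μM compound, and aliquots were heated for 3 min over 48°C-58°C before pooling. Extraction used PBS with 0.5% NP-40 at 4°C, and soluble protein was the supernatant after 21,000xg for 90 min, measured by TMTpro 16plex LC-MS/MS with channel sums equalised. Thermal stability values, relative to control samples and from duplicates, are log2 fold changes.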
# [2] = compound: C[C@@H]1COCCN1C2=NC(=NC(=C2)C3(CC3)S(=O)(=O)C)C4=C5C=CNC5=CC=C4
# Summary of the method: as §1
# [3] = compound: C[C@H](C1=CC=C(C=C1)C(=O)NC2=C3C=CNC3=NC=C2)N
# Summary of the method: as §1
# [4] = compound: C[C@H](Nc1ncnc2nc[nH]c12)c1cc2cccc(Cl)c2c(=O)n1-c1ccccc1 [duvelisib]
# Summary of the method: as §1
# [5] = compound: Cc1cc(Nc2cc(CN3CCOCC3)c3nc(C)c(Cc4ccc(Cl)cc4F)n3n2)n[nH]1 [gandotinib]
# Summary of the method: as §1
# [6] = compound: Cc1cc(Nc2cc(N3CCN(C)CC3)nc(Sc3ccc(NC(=O)C4CC4)cc3)n2)n[nH]1 [tozasertib]
# Summary of the method: as §1
# [7] = compound: Cc1cc(SCc2sc(-c3ccc(C(F)(F)F)cc3)nc2C)ccc1OCC(=O)O
# Summary of the method: as §1
# [8] = compound: Cc1ccc(C(=O)N(CCCN)[C@@H](c2nc3cc(Cl)ccc3c(=O)n2Cc2ccccc2)C(C)C)cc1 [ispinesib]
# Summary of the method: as §1
# [9] = compound: Cc1ccc(NC(=O)c2ccc(CN3CC[C@H](N(C)C)C3)c(C(F)(F)F)c2)cc1Nc1nccc(-c2cncnc2)n1 [bafetinib]
# Summary of the method: as §1
# [10] = compound: Cc1cccc(CC(=O)N2CCc3c2ccc(-c2cn(C)c4ncnc(N)c24)c3F)n1
# Summary of the method: as §1
# [11] = compound: Cc1cn(-c2cc(NC(=O)c3ccc(C)c(Nc4nccc(-c5cccnc5)n4)c3)cc(C(F)(F)F)c2)cn1 [nilotinib]
# Summary of the method: as §1
# [12] = compound: Cc1nc(Nc2n[nH]c3c2CN(C(=O)N[C@H](CN(C)C)c2ccccc2)C3(C)C)c2sccc2n1
# Summary of the method: as §1
# [13] = compound: Cc1nc(Nc2ncc(C(=O)Nc3c(C)cccc3Cl)s2)cc(N2CCN(CCO)CC2)n1 [dasatinib]
# Summary of the method: as §1
# [14] = compound: Cc1ncc(-c2ccnc(Nc3ccc(S(C)(=O)=O)cc3)n2)n1C(C)C
# Summary of the method: as §1
# [15] = compound: Cn1cc(-c2ccc3c(c2)CCN3C(=O)Cc2cccc(C(F)(F)F)c2)c2c(N)ncnc21
# Summary of the method: as §1
# [16] = compound: Cn1cc(-c2ccc3nnc(C(F)(F)c4ccc5ncccc5c4)n3n2)cn1
# Summary of the method: as §1
# [17] = compound: Cn1cncc1[C@@](N)(c1ccc(Cl)cc1)c1ccc2c(c1)c(-c1cccc(Cl)c1)cc(=O)n2C [tipifarnib]
# Summary of the method: as §1
# [18] = compound: FC(F)(F)c1ccc(/C=C/c2nc(COc3ccc(CCCCn4ccnn4)cc3)co2)cc1 [mubritinib]
# Summary of the method: as §1
# [19] = compound: C[C@@H](Oc1cc(-c2cnn(C3CCNCC3)c2)cnc1N)c1c(Cl)ccc(F)c1Cl [crizotinib]
# Summary of the method: as §1
# [20] = compound: Cc1ccc(-n2nc(C(C)(C)C)cc2NC(=O)Nc2ccc(OCCN3CCOCC3)c3ccccc23)cc1 [doramapimod]
# Summary of the method: as §1
# Chain of UniProt Q01196 (Q01196 whole entry, looked up): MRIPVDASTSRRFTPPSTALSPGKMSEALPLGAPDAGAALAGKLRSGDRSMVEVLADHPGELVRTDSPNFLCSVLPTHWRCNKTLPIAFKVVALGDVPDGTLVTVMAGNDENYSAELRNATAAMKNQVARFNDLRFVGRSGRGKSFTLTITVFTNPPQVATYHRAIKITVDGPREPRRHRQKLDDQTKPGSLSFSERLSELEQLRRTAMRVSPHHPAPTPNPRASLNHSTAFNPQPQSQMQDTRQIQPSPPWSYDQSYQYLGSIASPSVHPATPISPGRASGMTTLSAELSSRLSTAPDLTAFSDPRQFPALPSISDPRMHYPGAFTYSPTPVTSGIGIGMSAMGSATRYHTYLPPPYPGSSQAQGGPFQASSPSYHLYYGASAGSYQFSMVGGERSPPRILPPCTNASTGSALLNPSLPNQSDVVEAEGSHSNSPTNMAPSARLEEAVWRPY
# Chain of UniProt O75056 (O75056 whole entry, looked up): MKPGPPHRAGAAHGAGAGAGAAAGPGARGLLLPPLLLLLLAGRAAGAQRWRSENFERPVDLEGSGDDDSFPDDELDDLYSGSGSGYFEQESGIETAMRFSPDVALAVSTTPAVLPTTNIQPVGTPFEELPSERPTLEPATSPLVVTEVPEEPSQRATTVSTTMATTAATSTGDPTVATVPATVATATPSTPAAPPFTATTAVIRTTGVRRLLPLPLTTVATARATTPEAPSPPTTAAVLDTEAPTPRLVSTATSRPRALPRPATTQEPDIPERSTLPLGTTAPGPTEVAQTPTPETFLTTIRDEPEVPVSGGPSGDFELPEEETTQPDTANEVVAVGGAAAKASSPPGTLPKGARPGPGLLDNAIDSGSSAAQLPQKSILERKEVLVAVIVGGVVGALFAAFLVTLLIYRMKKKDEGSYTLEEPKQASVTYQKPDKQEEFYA
# Chain of UniProt O15127 (O15127 whole entry, looked up): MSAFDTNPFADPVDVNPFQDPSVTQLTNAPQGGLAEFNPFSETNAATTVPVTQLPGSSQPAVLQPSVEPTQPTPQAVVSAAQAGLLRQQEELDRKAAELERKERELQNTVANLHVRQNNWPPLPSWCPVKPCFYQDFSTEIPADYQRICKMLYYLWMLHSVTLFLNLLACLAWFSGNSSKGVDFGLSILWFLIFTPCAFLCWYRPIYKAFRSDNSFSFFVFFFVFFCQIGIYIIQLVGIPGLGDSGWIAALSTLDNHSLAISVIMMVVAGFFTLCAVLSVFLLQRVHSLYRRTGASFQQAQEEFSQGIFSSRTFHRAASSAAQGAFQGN
# Chain of UniProt P60903 (P60903 whole entry, looked up): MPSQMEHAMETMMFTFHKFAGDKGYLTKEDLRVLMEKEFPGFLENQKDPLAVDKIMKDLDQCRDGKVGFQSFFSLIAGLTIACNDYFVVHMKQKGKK
# Chain of UniProt Q86X27 (Q86X27 whole entry, looked up): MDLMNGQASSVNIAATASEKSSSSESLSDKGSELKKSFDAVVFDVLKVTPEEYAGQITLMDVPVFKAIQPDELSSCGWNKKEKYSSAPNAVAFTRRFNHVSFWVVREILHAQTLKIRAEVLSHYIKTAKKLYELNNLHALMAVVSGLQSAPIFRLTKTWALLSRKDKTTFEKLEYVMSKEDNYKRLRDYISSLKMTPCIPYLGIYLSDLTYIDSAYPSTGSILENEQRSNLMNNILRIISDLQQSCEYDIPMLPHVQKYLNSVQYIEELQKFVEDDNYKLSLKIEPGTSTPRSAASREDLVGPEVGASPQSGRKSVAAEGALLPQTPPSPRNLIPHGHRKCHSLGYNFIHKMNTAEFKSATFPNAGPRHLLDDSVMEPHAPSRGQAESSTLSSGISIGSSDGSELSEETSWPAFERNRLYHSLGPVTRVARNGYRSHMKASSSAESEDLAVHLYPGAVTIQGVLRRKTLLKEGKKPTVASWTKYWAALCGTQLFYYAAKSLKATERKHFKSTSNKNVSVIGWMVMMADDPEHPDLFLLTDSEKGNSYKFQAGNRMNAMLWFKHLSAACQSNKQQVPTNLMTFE
# Chain of UniProt Q96EU6 (Q96EU6 whole entry, looked up): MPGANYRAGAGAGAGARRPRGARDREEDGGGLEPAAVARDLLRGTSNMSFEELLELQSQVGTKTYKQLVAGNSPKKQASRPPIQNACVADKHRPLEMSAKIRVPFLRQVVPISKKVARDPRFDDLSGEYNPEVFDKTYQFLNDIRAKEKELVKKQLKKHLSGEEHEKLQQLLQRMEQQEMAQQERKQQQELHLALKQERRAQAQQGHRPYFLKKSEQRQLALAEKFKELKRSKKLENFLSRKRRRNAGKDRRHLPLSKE
# Chain of UniProt Q9BY78 (Q9BY78 whole entry, looked up): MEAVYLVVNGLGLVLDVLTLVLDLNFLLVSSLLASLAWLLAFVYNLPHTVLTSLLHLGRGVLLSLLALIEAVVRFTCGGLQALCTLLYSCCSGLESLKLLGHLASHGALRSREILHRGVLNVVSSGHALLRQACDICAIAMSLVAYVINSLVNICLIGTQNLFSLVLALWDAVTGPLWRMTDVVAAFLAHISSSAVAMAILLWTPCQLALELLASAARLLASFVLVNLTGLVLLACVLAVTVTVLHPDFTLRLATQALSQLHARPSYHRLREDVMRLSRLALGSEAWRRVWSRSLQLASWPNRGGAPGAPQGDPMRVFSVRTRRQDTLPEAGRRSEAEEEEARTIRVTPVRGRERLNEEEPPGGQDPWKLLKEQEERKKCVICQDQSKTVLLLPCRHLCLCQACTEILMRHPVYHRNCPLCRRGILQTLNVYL
# Chain of UniProt O75582 (O75582 whole entry, looked up): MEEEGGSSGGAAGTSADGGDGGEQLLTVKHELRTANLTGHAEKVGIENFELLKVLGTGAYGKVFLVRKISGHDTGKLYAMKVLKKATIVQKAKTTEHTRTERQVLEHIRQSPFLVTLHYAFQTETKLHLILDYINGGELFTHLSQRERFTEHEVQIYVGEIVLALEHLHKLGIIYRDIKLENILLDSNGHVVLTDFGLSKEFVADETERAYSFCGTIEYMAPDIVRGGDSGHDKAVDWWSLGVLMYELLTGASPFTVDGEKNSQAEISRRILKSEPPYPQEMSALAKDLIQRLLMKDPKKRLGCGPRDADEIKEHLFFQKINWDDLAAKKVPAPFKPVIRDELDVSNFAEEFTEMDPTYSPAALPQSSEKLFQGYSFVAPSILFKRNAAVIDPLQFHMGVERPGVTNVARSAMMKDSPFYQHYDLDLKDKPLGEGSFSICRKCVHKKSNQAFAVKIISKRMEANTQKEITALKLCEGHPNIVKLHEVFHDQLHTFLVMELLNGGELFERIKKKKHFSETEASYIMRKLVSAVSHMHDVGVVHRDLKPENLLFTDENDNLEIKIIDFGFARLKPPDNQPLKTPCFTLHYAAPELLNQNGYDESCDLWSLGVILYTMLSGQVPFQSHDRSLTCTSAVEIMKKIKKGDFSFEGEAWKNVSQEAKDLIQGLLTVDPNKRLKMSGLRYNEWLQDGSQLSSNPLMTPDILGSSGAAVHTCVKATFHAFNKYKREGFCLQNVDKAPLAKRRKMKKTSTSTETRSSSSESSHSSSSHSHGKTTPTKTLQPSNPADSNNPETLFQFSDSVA
# Chain of UniProt Q5VTB9 (Q5VTB9 whole entry, looked up): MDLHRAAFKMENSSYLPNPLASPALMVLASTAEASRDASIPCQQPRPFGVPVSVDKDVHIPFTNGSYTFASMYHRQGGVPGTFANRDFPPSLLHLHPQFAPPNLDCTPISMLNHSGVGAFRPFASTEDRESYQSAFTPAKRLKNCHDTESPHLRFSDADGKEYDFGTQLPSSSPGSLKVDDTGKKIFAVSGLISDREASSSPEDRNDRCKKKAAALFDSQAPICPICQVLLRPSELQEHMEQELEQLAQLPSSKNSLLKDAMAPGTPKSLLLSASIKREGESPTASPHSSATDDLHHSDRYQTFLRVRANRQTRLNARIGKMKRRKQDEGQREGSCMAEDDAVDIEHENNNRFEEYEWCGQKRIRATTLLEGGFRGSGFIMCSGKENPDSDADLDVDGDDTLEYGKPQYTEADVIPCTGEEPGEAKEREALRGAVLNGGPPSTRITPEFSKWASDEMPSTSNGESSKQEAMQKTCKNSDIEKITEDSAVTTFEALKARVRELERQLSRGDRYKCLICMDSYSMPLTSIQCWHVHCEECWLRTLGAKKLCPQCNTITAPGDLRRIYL
# Chain of UniProt Q9H4P4 (Q9H4P4 whole entry, looked up): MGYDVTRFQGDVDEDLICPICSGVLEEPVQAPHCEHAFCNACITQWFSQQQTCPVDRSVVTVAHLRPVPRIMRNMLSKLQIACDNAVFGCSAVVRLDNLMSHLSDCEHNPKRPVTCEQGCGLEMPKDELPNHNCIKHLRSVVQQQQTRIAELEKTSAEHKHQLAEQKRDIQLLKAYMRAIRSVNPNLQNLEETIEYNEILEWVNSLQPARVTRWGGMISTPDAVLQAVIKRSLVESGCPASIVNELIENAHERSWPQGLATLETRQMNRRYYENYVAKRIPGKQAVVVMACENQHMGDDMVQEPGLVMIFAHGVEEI
Target,log2 fold change [1],log2 fold change [2],log2 fold change [3],log2 fold change [4],log2 fold change [5],log2 fold change [6],log2 fold change [7],log2 fold change [8],log2 fold change [9],log2 fold change [10],log2 fold change [11],log2 fold change [12],log2 fold change [13],log2 fold change [14],log2 fold change [15],log2 fold change [16],log2 fold change [17],log2 fold change [18],log2 fold change [19],log2 fold change [20]
RRP36 (UniProt Q96EU6),-0.115,-0.645,0.271,-0.16,0.182,0.031,0.022,0.043,0.428,0.054,-0.007,0.203,0.164,-0.011,-0.319,-0.016,0.208,-0.132,,
RNF26 (UniProt Q9BY78),,,,,0.008,,,-0.829,0.083,0.111,,,,,,-0.011,,,,
RPS3 (UniProt E9PJN9),,,,0.102,-0.017,-0.215,0.148,-0.224,,0.076,,,-0.207,,,-0.159,,,,
RCOR3 isoform 3 (UniProt Q9P2K3),-0.039,,-0.061,0.105,-0.015,0.091,0.104,-0.065,0.023,0.039,-0.019,0.001,-0.09,-0.022,-0.056,0.006,-0.119,0.09,-0.117,-0.047
RUNX1 isoform 8 (UniProt Q01196),0.106,0.089,,-0.045,0.088,,0.178,0.155,-0.149,-0.224,-0.07,-0.281,-0.082,-0.209,,-0.104,0.001,0.01,-0.066,0.054
RPS19 (UniProt M0R2L9),,,,,,-0.034,,,,,0.116,0,,-0.267,,,-0.126,0.229,,
SDC3 (UniProt O75056),-0.047,0.057,0.151,0.11,-0.193,-0.131,-0.19,,,0.419,-0.004,0.07,0.073,-0.036,-0.019,,,,,
RNF41 (UniProt Q9H4P4),,,,,,,,,-0.09,,,,,,,,,,,
RPS6KA5 (UniProt O75582),,0.045,,,,,,0.018,,,,,,,,-0.098,-0.07,-0.171,-0.393,-0.016
RNF220 isoform 3 (UniProt Q5VTB9),,,,,,,,,,,,,,,,,-0.282,,,
RALGPS2 (UniProt Q86X27),,-0.199,0.222,-0.117,0.08,-0.112,0.106,,-0.072,-0.001,,,-0.011,,0.043,,,-0.198,-0.237,0.289
SEPTIN5 (UniProt G3XAH0),-0.042,0.087,-0.089,-0.032,-0.153,-0.028,-0.036,-0.017,-0.038,-0.013,-0.05,-0.024,-0.049,-0.008,-0.05,0.082,0.006,-0.011,,
SCAMP2 (UniProt O15127),0.019,-0.213,-0.544 (active),0.009,0.034,0.044,-0.065,-0.073,-0.113,-0.125,0.084,-0.107,-0.027,0.058,0.11,0.062,-0.061,0.046,,
S100A10 (UniProt P60903),-0.004,,0.063,,0.131,0.057,,,-0.026,-0.035,0.072,-0.057,,-0.016,0.146,,0.131,,,

# — the supplement of paper PMC10849652
